Screening data: PubChem, National Center for Advancing Translational Sciences (NCATS)
POLI inh – DNA polymerase iota (human) inhibition | Q9UNA4 | Pol iota fluorescent replication assay, 10 min | Potency, µM (titrated, usually from 115 µM), without a hit: at the top dose activity, negative = inhibition, actives largely listed as inhibitors | hit rate 1% among 390,000 | AID 588590; note: potency is the fitted concentration of half-maximal effect
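Fluorescent replication assay read twice, at 0 min and 10 min after adding 50 nM (final) substrate. Enzyme (10 nM) and compounds were first incubated 15 min at room temperature; enzyme-free buffer wells were negative controls.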
POLB inh – inhibitors of human DNA polymerase beta; AID 485314; hit rate 1.3% among 340,000; Potency, µM (highest dose often 114 µM), inactives show top-dose activity change, negative = inhibition, hits mostly inhibitors; Pol beta primer extension/strand displacement, fluorescence kinetic; P06746; note: potency is the fitted concentration of half-maximal effect; % is set by controls: 0 for no effect and ±100 for the full control effect
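Enzyme-only controls used 10 nM Pol beta; buffer lacking enzyme served as negative control. Compound preincubated 15 min, then 50 nM substrate added; 0 and 10 min reads at room temperature.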
Pol kappa inh-1 – inhibitors of human DNA polymerase kappa; Q9UBT6; purified Pol kappa, fluorescent DNA synthesis assay, 10 min; Potency, µM (top dose mostly 107 µM), for the others: top-dose activity, negative = inhibition, usual class: inhibitors; hit rate 0.53% among 400,000; AID 588579; note: potency is the fitted concentration of half-maximal effect; % is set by controls: 0 for no effect and ±100 for the full control effect
Target sequence (Q9UBT6 whole entry, looked up): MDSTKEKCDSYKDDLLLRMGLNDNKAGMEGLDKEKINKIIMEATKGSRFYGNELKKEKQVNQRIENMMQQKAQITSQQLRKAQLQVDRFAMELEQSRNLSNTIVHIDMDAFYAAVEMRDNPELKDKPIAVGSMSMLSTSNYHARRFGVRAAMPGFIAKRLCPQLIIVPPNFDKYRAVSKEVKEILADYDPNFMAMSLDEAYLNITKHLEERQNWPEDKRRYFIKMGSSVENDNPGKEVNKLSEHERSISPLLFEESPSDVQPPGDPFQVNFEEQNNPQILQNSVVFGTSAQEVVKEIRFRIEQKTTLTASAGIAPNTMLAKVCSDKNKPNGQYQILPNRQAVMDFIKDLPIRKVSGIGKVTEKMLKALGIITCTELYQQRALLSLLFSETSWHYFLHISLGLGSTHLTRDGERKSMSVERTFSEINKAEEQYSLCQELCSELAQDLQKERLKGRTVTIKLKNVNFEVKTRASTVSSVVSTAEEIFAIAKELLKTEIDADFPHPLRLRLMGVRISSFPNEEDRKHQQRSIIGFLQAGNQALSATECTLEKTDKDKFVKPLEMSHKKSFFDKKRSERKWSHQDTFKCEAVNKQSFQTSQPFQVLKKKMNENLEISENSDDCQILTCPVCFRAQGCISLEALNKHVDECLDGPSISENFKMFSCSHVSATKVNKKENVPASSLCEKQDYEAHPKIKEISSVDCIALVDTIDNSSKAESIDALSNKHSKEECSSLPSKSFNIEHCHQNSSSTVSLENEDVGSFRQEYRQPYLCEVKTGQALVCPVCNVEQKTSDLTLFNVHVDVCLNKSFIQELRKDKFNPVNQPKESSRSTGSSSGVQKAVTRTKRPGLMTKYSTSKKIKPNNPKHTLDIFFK
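10 nM Pol kappa preincubated 15 min at room temperature with compounds, then reaction started with substrate at 50 nM final. Fluorescence read kinetically at 0 and 10 min; buffer-only wells served as negative control.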
WRN inhibitor – inhibitors of human WRN helicase. WRN helicase unwinding, fluorescent forked duplex, kinetic. Potency, µM (highest dose often 114 µM), for the others: at the top dose activity change, negative = inhibition, usual class: inhibitors. hit rate 0.46% among 360,000. AID 651768; note: potency is the fitted concentration of half-maximal effect; % is set by controls: 0 for no effect and ±100 for the full control effect; nearly all actives have a fitted effect of over 55% in size
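Primary qHTS, 1536-well format. 20 nM WRN + compound, 15 min RT; start with 100 nM forked fluorophore/quencher duplex, 2 mM ATP (final); kinetic read ex 525/em 598 nm.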
Pol eta inh-1 – inhibitors of human DNA polymerase eta | hit rate 1.2% among 390,000 | Q9Y253 | Potency, µM (highest dose often 114 µM), for inactives: top-dose activity change, negative = inhibition, most hits filed as inhibitors | AID 588591 | recombinant Pol eta, fluorescent DNA replication assay; note: potency is the fitted concentration of half-maximal effect; % is set by controls: 0 for no effect and ±100 for the full control effect
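Pol eta at 10 nM preincubated with compounds 15 min at room temperature; reaction started with fluorescent substrate (50 nM final) and read kinetically at 0 and 10 min.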
TbPGK inh – validation of Trypanosoma brucei phosphoglycerate kinase inhibitors | hit rate 79% among 500 | AID 686980 | Potency, µM (top dose mostly 57.5 µM), for the others: at the top dose activity change, negative = inhibition, actives largely listed as inhibitors | shares compounds with Pol kappa inh-1 | TbPGK coupled GAPDH assay, Kinase-Glo luminescence; note: potency is the fitted concentration of half-maximal effect; % is set by controls: 0 for no effect and ±100 for the full control effect; nearly all actives have a fitted effect of over 65% in size
Pol iota confirm – Human Pol iota inhibitor confirmatory assay. shares compounds with Pol kappa inh-1. Pol iota primer extension, TAMRA/BHQ fluorescence. Potency, µM, usual class: inhibitors. hit rate 77% among 1,500. AID 720496; note: potency is the fitted concentration of half-maximal effect
GALK inh confirm – galactokinase (human) inhibition, confirmation; shares compounds with Pol eta inh-1; purified GALK, Kinase-Glo ATP depletion luminescence; hit rate 70% among 150; Potency, µM (top dose mostly 115 µM), inactives show at the top dose activity, negative = inhibition, usual class: inhibitors; AID 2015
GALK redox cs – counter-screen for GALK inhibitors: redox cycling H2O2 generation; shares compounds with Pol eta inh-1; Phenol red-HRP H2O2 redox cycling, absorbance 600 nm; Potency, µM (series often up to 115 µM), for the others: top-dose activity change, negative = H2O2 signal, actives largely listed as inhibitors; hit rate 40% among 150; AID 2035
HEK293 viability – HEK-293 cytotoxicity, GALK inhibitor secondary. Potency, µM (titrated, usually from 46.1 µM), for inactives: at the highest dose activity change, negative = cytotoxicity, hits mostly inhibitors. HEK-293 viability, ATP luminescence (CellTiter-Glo), 24/48 h. hit rate 10% among 170. shares compounds with Pol eta inh-1; note: potency is the fitted concentration of half-maximal effect; % is set by controls: 0 for no effect and ±100 for the full control effect
Pol kappa inh-2 – Pol kappa (human) inhibition, cherry-pick confirmation. shares compounds with Pol eta inh-1. purified Pol-kappa, fluorescent strand-displacement substrate. Potency, µM, hits mostly inhibitors. hit rate 76% among 920; note: potency is the fitted concentration of half-maximal effect
Pol eta inh-2 – confirmation of human DNA polymerase eta inhibitors; shares compounds with Pol eta inh-1; Pol eta primer extension, TAMRA/BHQ fluorescence, 10 min; Potency, µM, hits mostly inhibitors; hit rate 64% among 2,600; AID 720502; note: potency is the fitted concentration of half-maximal effect
* marks the source's active call; other numbers are inactive results; ? = inconclusive; nt = no result shown; [ ] = remark or other dose. An excerpt weighted towards active compounds, which were near 2.3% of everything screened. Calls come from the whole dose curve; as a rule, active = well fitted curve in the direction sought with a large enough effect; inconclusive = small, poorly fitted or top-dose-only effect, or another doubt; inactive = no such curve, though single readings can be large; an effect the other way counts as inactive or inconclusive.

SMILES | POLI inh | POLB inh | Pol kappa inh-1 | WRN inhibitor | Pol eta inh-1 | Pol iota confirm | Pol eta inh-2 | others
Cc1ccc2nc(COc3ccccc3NC(=O)c3ccccc3F)cc(=O)n2c1 | -19% | -1% | -1%[60.1 µM] | nt | -13% | nt | nt
Cc1ccc(-n2nnnc2SCc2nc3sc(C)c(C)c3c(=O)[nH]2)cc1 | 22% | 6% | -1% | -2% | 3% | nt | nt
COc1cc(NS(=O)(=O)c2ccc(NC(=S)NC(=O)/C=C/c3ccc(OC)c(OC)c3)cc2)ncn1 | ? | 18% | -22% | 0%[57.1 µM] | 32µM* | 38* | nt | TbPGK inh=29µM*;Pol kappa inh-2=27*
Cc1c(Cl)cnc(NC(=O)COC(=O)/C=C/c2ccco2)c1Cl | 22µM* | nt | 79µM* | ? | 22µM* | ? | 60* | Pol kappa inh-2=60*
COc1cc(C)c2c(c1C=O)Oc1c(c(C)c(O)c3c1C(O)OC3=O)OC2=O (centres undefined) | 45µM* | 7.9µM* | 22µM* | 50µM* | 16µM* | 42* | 21* | TbPGK inh=4.6µM*
Cc1cc(C)c2c(C)c(C(=O)N3CCC(c4nc5ccccc5s4)CC3)oc2c1 | 3% | 2% | 4% | nt | -21% | nt | nt
O=C1NC(=Nc2ccc(O)cc2)S/C1=C/c1ccco1 | 7% | ? | -34% | -10% | -10% | nt | nt
CN(c1ccccc1)c1ccc(/C=C(/CCC(=O)O)c2nc3ccccc3s2)cc1[N+](=O)[O-] | 18µM* | nt | 32µM* | ? | 20µM* | 47* | 67*
C=C1c2ccccc2O[C@H](C(=O)OCC)C1OC (mixture of isomers) | nt | nt | -11% | nt | nt | nt | nt
CCc1nn2c(=O)cc(COc3ccc(/C=C4\C(=N)N5N=C(C)SC5=NC4=O)cc3)nc2s1 | ? | 35µM* | 79µM* | ? | 7.1µM* | 34* | 48* | Pol kappa inh-2=19*
NS(=O)(=O)c1ccc(NC2=CC(=O)C(=O)c3ccccc32)cc1 | ? | ? | -17% | ? | ? | ? | ? | GALK inh confirm=15µM*;GALK redox cs=11µM*;HEK293 viability=7%
COc1ccccc1C(=O)N/N=C/C(C)=C/c1ccccc1 | 153% | ? | 0% | -1% | -16% | nt | nt
Cc1cc(C(F)F)nn1CC(=O)NC1C(=O)N2C(C(=O)O)=C(CSc3nnnn3C)CSC12 (centres undefined) | ? | 13µM* | -45% | -9% | 28µM* | nt | ? | TbPGK inh=-24%
Cc1cc(C(=O)NNC(=O)/C=C/c2ccco2)c(C)o1 | 3.2µM* | nt | 22µM* | ? | 2.2µM* | ? | 17* | TbPGK inh=16µM*
C[N+](C)(C)c1ccc(/C=N/Nc2nc(Cl)c(C#N)c(Cl)c2Cl)cc1 | 21% | -14% | -1% | 18% | ? | nt | nt
N#Cc1c(SCC(=O)Nc2nc3ccc(Br)cc3s2)sc2c(O)cc(=O)[nH]c12 | 6.3µM* | 35µM* | 32µM* | ? | 11µM* | 67* | 15* | Pol kappa inh-2=8.4*
O=C(O)Cc1ccc(S(=O)(=O)N2CCCC2)s1 | ? | nt | 79µM* | -26% | 7.1µM* | 47* | 30* | Pol kappa inh-2=12*
COc1cc(/C=C2/C(=N)N3C(=NC2=O)SN=C3S(=O)(=O)C(C)C)ccc1OS(=O)(=O)c1ccccc1 | nt | ? | nt | nt | nt | nt | nt | GALK inh confirm=?;GALK redox cs=3%;HEK293 viability=0%
C=CCn1c(SCC(=O)c2ccc(O)c(O)c2)nnc1-c1cccnc1 | 7.1µM* | 1.3µM* | 28µM* | 40µM* | 4µM* | 34* | 27* | TbPGK inh=3.7µM*
N#C/C(=C(/O)c1cc2ccccc2o1)c1nc2ccccc2s1 | 16% | 35% | 3% | -5% | -27% | nt | nt | GALK inh confirm=?;GALK redox cs=-2%;HEK293 viability=-7%
CC1(C)S[C@@H]2C(C(=O)O)NC(=O)N2C1C(=O)O (some centres undefined) | -1% | nt | -25% | nt | nt | nt | nt
C(=C\c1cnc2ccccc2n1)/c1ccc2c(c1)OCO2 | 20% | nt | 6% | nt | nt | nt | nt
O=C1NN(c2ccccc2)C(=O)/C1=C\c1ccc(-c2cc([N+](=O)[O-])ccc2O)o1 | 16µM* | 10µM* | 40µM* | -20%[11.6 µM] | 20µM* | ? | 27*
N#CC1=C(N)CCC1 | 26% | nt | 12% | nt | nt | nt | nt
O=C(CSc1nc(-c2ccccc2)nc2c1Cc1ccccc1O2)Nc1ccc(C(=O)O)cc1 | ? | 2µM* | 10µM* | ? | 7.9µM* | 9.5* | ? | Pol kappa inh-2=42*
SMILES | POLI inh | POLB inh | Pol kappa inh-1 | WRN inhibitor | Pol eta inh-1 | Pol iota confirm | Pol eta inh-2 | others
N#Cc1c(SCC(=O)Nc2nccs2)sc2c(O)cc(=O)[nH]c12 | 13µM* | 8.9µM* | 45µM* | 56µM* | 14µM* | 47* | 30* | Pol kappa inh-2=17*
COc1cc(O)c(C(C)=O)c(CC(=O)O)c1 | 13µM* | 16µM* | 13µM* | 45µM* | 3.2µM* | 17* | 8.5* | TbPGK inh=8.2µM*
CCn1c(SCC(=O)O)nc2sc3c(c2c1=O)CCC3 | ? | 14µM* | ? | ? | 13µM* | 67* | 48*
CCCCC[C@H](O)/C=C/C=C\CCCCCCCC(=O)O | nt | nt | 3%[19.4 µM] | nt | nt | nt | nt
CC1(C)N=C(Nc2nc3ccccc3o2)NC2=C1C(=O)CCC2 | nt | nt | nt | nt | nt | nt | nt | HEK293 viability=-27%
C/C=C/C=C\C(=O)Nc1cccc(C2=NOC3(C2)C[C@H](C(N)=O)N(C(=O)/C=C/C)C3)c1 (some centres undefined) | ? | ? | ? | ? | 22µM* | 34* | 38*
O=c1oc2cc(OCc3ccc([N+](=O)[O-])cc3)ccc2c2c1CCCC2 | 16% | 15% | -13% | -4% | 7% | nt | nt
Nc1ccc2c(c1Cl)C(=O)c1ccc(N)c(Cl)c1C2=O | ? | 2µM* | ? | -27%[11.6 µM] | 8.9µM* | 17* | 43*
O=C(C1COc2ccccc2O1)N1CCCC1 (centres undefined) | -1% | -22% | 9% | 7% | -11% | nt | nt
